In PubChem BioAssay (Tox21):
Where “and” joins values, the source holds several entries; their conditions need not be identical. Equal entries are not always repeated. Inconclusive results are not listed. Entries that show only a call come without a potency. The source holds several records for some structures; these can differ, active in one and inactive in another. Calls of active or inactive are those of the source. Unless noted, calls follow the shape of the dose curve; as a rule, active = well fitted curve in the direction sought with a large enough effect in the repeat runs; inconclusive = weak or mixed curves; inactive = no such curve, though single readings can be large; an effect the other way counts as inactive or inconclusive.

Key:
[1] = qHTS assay to identify small molecule agonists of the hypoxia (HIF-1) signaling pathway - cell viability counter screen (AID 1224844; calls by dose curve; also: nearly all actives have a fitted effect of over 50% in size)
Method in brief: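 HRE-bla ME-180; 0.5% dFBS; cpd 17 h, 37C, 5% CO2; CellTiter-Glo lum., 30 min RT, post-FRET read, same wells.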

[2] = qHTS assay to identify small molecule agonists of H2AX (AID 1224845; active = well fitted activation curve with a large enough effect in the signal ratio in the repeat runs, not every such curve was filed as active; the % refers to the signal ratio)
Method in brief: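 Phospho-H2AX Ser139 measured by HTRF (ex 320 nm; em 665 and 620 nm) after 24 hr antibody incubation. Compounds, 15 concentrations, 0.76% DMSO, were applied to CHO-K1 cells for 3hr at 37C before lysis.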

[3] = qHTS assay to identify small molecule agonists of the hypoxia (HIF-1) signaling pathway (AID 1224846; active = well fitted activation curve with a large enough effect in the signal ratio in the repeat runs, not every such curve was filed as active; the % refers to the signal ratio)
Method in brief: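 Reporter induction in HRE-bla ME-180 cells is taken as agonism: cells sit 5 hrs after plating, receive compounds or DMSO only, incubate 17 hrs at 37C under 5% CO2, and are loaded with CCF4-AM for beta-lactamase FRET measurement.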

[4] = qHTS assay to identify small molecule agonists of H2AX - cell viability counter screen (AID 1224847; calls by dose curve; also: top concentration of the series differs between compounds; nearly all actives have a fitted effect of over 30% in size)
Method in brief: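 Compounds tested at 15 concentrations were incubated 3 hr at 37C with wild-type CHO-K1 cells; cellular ATP-based luminescence (CellTiter-Glo) indicated viability.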

[5] = qHTS RealTime-Glo MT Cell Viability Assay in HepG2 cells - 24 hour (AID 1224867); also: nearly all actives have a fitted effect of over 50% in size
Method in brief: (§1)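 HepG2 cells (600/well) were dispensed with RealTime-Glo reagents, incubated 5 h at 37 °C, then treated with compounds in DMSO for up to 40 h. Nonlytic NanoLuc luminescence reflecting viable cells was read at each stated time point.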

[6] = qHTS RealTime-Glo MT Cell Viability Assay in HEK293 cells - 32 hour (AID 1224868); also: nearly all actives have a fitted effect of over 50% in size; also: potency is read from the fitted curve at half-maximal effect
Method in brief: (§2)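 HEK293 cells seeded with NanoLuc/prosubstrate reagent, rested 5 h at 37 C, then dosed and kept at 37 C up to 40 h. Nonlytic real-time luminescence from viable cells read at 0, 8, 16, 24, 32 and 40 h.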

[7] = A CellTox Green Cytotoxicity Assay to monitor cytotoxicity in HEK293 cells - 0 hour (AID 1224869); also: nearly all actives have a fitted effect of over 50% in size
Method in brief: (§3)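 Tox21 screen in HEK293: membrane-impermeant cyanine dye fluoresces on binding dead-cell DNA; compound pinned 5 h post-seeding, plates held at 37 C, signal read repeatedly through 40 h.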

[8] = qHTS RealTime-Glo MT Cell Viability Assay in HepG2 cells - 40 hour (AID 1224870); also: nearly all actives have a fitted effect of over 50% in size
Method in brief: (§4)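 Real-time viability: cells seeded at 600 per well together with NanoLuc and cell-permeant prosubstrate, compounds added after 5 h incubation. Luminescence tracked at 0, 8, 16, 24, 32 and 40 h of exposure.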

[9] = qHTS RealTime-Glo MT Cell Viability Assay in HEK293 cells - 16 hour (AID 1224872); also: nearly all actives have a fitted effect of over 50% in size; also: potency is read from the fitted curve at half-maximal effect
Method in brief: as §2

[10] = qHTS RealTime-Glo MT Cell Viability Assay in HepG2 cells - 8 hour (AID 1224873); also: nearly all actives have a fitted effect of over 55% in size
Method in brief: as §4

[11] = qHTS RealTime-Glo MT Cell Viability Assay in HEK293 cells - 40 hour (AID 1224874); conditions: RealTime-Glo luminescence; max response: stronger effect = lower value; also: nearly all actives have a fitted effect of over 50% in size; also: potency is read from the fitted curve at half-maximal effect
Method in brief: (§5)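 HEK293 + NanoLuc + prosubstrate, 600 cells/well; 5 h, 37 C/5% CO2; compound 23 nL in DMSO by pintool; 37 C; luminescence read at 0, 8, 16, 24, 32 and 40 h time points.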

[12] = A CellTox Green Cytotoxicity Assay to monitor cytotoxicity in HEK293 cells - 24 hour (AID 1224875); also: nearly all actives have a fitted effect of over 45% in size
Method in brief: as §3

[13] = A CellTox Green Cytotoxicity Assay to monitor cytotoxicity in HepG2 cells - 16 hour (AID 1224876); also: nearly all actives have a fitted effect of over 45% in size
Method in brief: (§6)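 Measurements at 0, 8, 16, 24, 32 and 40 h of treatment captured CellTox Green fluorescence in HepG2 cells that had been co-plated with reagent and preincubated 5 h at 37 C/5% CO2.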

[14] = qHTS RealTime-Glo MT Cell Viability Assay in HepG2 cells - 32 hour (AID 1224877); also: nearly all actives have a fitted effect of over 55% in size
Method in brief: as §1

[15] = A CellTox Green Cytotoxicity Assay to monitor cytotoxicity in HepG2 cells - 24 hour (AID 1224878); also: nearly all actives have a fitted effect of over 45% in size; also: potency is read from the fitted curve at half-maximal effect
Method in brief: as §6

[16] = A CellTox Green Cytotoxicity Assay to monitor cytotoxicity in HepG2 cells - 40 hour (AID 1224879); also: nearly all actives have a fitted effect of over 40% in size; also: potency is read from the fitted curve at half-maximal effect
Method in brief: as §6

[17] = qHTS RealTime-Glo MT Cell Viability Assay in HEK293 cells - 0 hour (AID 1224880); also: top concentration of the series differs between compounds; nearly all actives have a fitted effect of over 45% in size
Method in brief: as §5

[18] = A CellTox Green Cytotoxicity Assay to monitor cytotoxicity in HEK293 cells - 40 hour (AID 1224871); also: nearly all actives have a fitted effect of over 45% in size; also: potency is read from the fitted curve at half-maximal effect
Method in brief: as §3

[19] = qHTS assay to identify small molecule antagonists of the estrogen related receptor (ERR) signaling pathway from Tox21 library (AID 1224848); also: nearly all actives have a fitted effect of over 50% in size
Method in brief: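 Luciferase luminescence (ONE-Glo, 30 min room temperature) was the read-out. Cells of the NTP-supplied ERR line, 2,000 per well, were given 6 h at 37 C before compound addition in DMSO and 18 h exposure at 37 C.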

[20] = qHTS assay to identify small molecule agonists of the estrogen related receptor (ERR) signaling pathway from Tox21 library (AID 1224849; calls by dose curve; also: nearly all actives have a fitted effect of over 15% in size); conditions: ERR reporter cell line, ONE-Glo luciferase, 18 h
Method in brief: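 Tox21 compounds tested for ERR agonism in an NTP reporter cell line: 18 h treatment at 37 C, then ONE-Glo luminescence.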

COc1cc([C@@H]2c3cc4c(cc3[C@H](O)[C@H]3COC(=O)[C@H]23)OCO4)cc(OC)c1OC
Potency [1]: inactive | outcome [2]: inactive | Potency [3]: inactive | Potency [4]: inactive | Potency [5]: inactive | Potency [6]: 0.0489 µM (active) | Potency [7]: inactive | Potency [8]: inactive | Potency [9]: inactive | Potency [10]: inactive | Potency [11]: 0.0489 µM (active) | Potency [12]: inactive | Potency [13]: inactive | Potency [14]: inactive | Potency [15]: inactive | Potency [16]: inactive | Potency [17]: inactive

Cc1ccc(C)c(O)c1C
Potency [1]: inactive | outcome [2]: inactive | Potency [3]: inactive | Potency [4]: inactive | Potency [5]: inactive | Potency [6]: inactive | Potency [7]: inactive | Potency [8]: inactive | Potency [9]: inactive | Potency [10]: inactive | max response [11]: 1.3% (inactive) and 2.18% (inactive) | Potency [12]: inactive | Potency [13]: inactive | Potency [14]: inactive | Potency [15]: inactive | Potency [16]: inactive

CCC(C)(O)CCCC(C)C (stereo unspecified)
Potency [1]: inactive | outcome [2]: inactive | Potency [3]: inactive | Potency [4]: inactive | Potency [5]: inactive | Potency [6]: inactive | Potency [7]: inactive | Potency [8]: inactive | Potency [18]: inactive | Potency [9]: inactive | Potency [10]: inactive | max response [11]: 0.571% (inactive) and 1.24% (inactive) | Potency [12]: inactive | Potency [13]: inactive | Potency [14]: inactive | Potency [15]: inactive | Potency [16]: inactive | Potency [17]: inactive

CN(C)C(=N)N=C(N)N
Potency [1]: inactive | outcome [2]: inactive | Potency [3]: inactive | Potency [4]: inactive | Potency [5]: inactive | Potency [6]: inactive | Potency [7]: inactive | Potency [8]: inactive | Potency [18]: inactive | Potency [9]: inactive | Potency [10]: inactive | max response [11]: 2.54% (inactive) and 1.8% (inactive) | Potency [12]: inactive | Potency [13]: inactive | Potency [14]: inactive | Potency [15]: inactive | Potency [16]: inactive | Potency [17]: inactive

C=CC(C)(CCC=C(C)C)OC(C)=O (stereo unspecified)
Potency [1]: inactive | outcome [2]: inactive | Potency [3]: inactive | Potency [4]: inactive | Potency [5]: inactive | Potency [6]: inactive | Potency [7]: inactive | Potency [8]: inactive | Potency [18]: inactive | Potency [9]: inactive | Potency [10]: inactive | max response [11]: 4.78% (inactive) and 0.789% (inactive) | Potency [12]: inactive | Potency [13]: inactive | Potency [14]: inactive | Potency [15]: inactive | Potency [16]: inactive

Cn1cnc([N+](=O)[O-])c1Sc1ncnc2nc[nH]c12
Potency [1]: inactive | outcome [2]: inactive | Potency [4]: inactive | Potency [19]: inactive | activity change, positive = activation ([20]; at 42.5 µM (top of the series)): 8.83% (inactive) | activity change, positive = activation ([20]; at 92.4 µM (top of the series)): 19.9% (active) | Potency [5]: inactive | Potency [6]: 19.4 µM (active) | Potency [7]: inactive | Potency [8]: inactive | Potency [18]: 34.5 µM (active) and inactive | Potency [10]: inactive | Potency [11]: 20.5 µM (active) and 21.3 µM (active) | Potency [13]: inactive | Potency [14]: inactive | Potency [15]: inactive | Potency [16]: 54.5 µM (active) and inactive

COc1ccc(OC)c(C(O)CNC(=O)CN)c1 (stereo unspecified)
Potency [1]: inactive | outcome [2]: inactive | Potency [4]: inactive | Potency [19]: inactive | activity change, positive = activation ([20]; at 42.5 µM (top of the series)): -0.419% (inactive) | activity change, positive = activation ([20]; at 92.4 µM (top of the series)): -28% (inactive) | Potency [5]: inactive | Potency [6]: inactive | Potency [7]: inactive | Potency [8]: inactive | Potency [9]: inactive | Potency [10]: inactive | max response [11]: 2.49% (inactive) and 0.0352% (inactive) | Potency [12]: inactive | Potency [13]: inactive | Potency [14]: inactive | Potency [15]: inactive | Potency [16]: inactive

CC(=O)c1ccccn1
Potency [1]: inactive | outcome [2]: inactive | Potency [3]: inactive | Potency [4]: inactive | Potency [5]: inactive | Potency [6]: inactive | Potency [7]: inactive | Potency [8]: inactive | Potency [18]: inactive | Potency [9]: inactive | Potency [10]: inactive | max response [11]: 3.52% (inactive) and 4.42% (inactive) | Potency [12]: inactive | Potency [13]: inactive | Potency [14]: inactive | Potency [15]: inactive | Potency [16]: inactive | Potency [17]: inactive

CCCCNS(=O)(=O)c1ccccc1
Potency [1]: inactive | outcome [2]: inactive | Potency [3]: inactive | Potency [4]: inactive | Potency [5]: inactive | Potency [6]: inactive and 4.36 µM (active) | Potency [7]: inactive | Potency [8]: inactive | Potency [9]: inactive and 7.76 µM (active) | Potency [10]: inactive | Potency [11]: 4.36 µM (active) | max response [11]: -5.06% (inactive) | Potency [12]: inactive | Potency [13]: inactive | Potency [14]: inactive | Potency [15]: inactive | Potency [16]: inactive | Potency [17]: inactive

COC(=O)c1ccccc1
Potency [1]: inactive | outcome [2]: inactive | Potency [3]: inactive | Potency [4]: inactive | Potency [5]: inactive | Potency [6]: inactive and 11 µM (active) | Potency [7]: inactive | Potency [8]: inactive | Potency [9]: inactive | Potency [10]: inactive | Potency [11]: 12.3 µM (active) | max response [11]: 7.68% (inactive) | Potency [12]: inactive | Potency [14]: inactive | Potency [15]: inactive | Potency [16]: inactive

NNc1ccc(C(=O)O)cc1
Potency [1]: inactive | outcome [2]: inactive | Potency [3]: inactive | Potency [4]: inactive | Potency [5]: inactive | Potency [6]: inactive | Potency [7]: inactive | Potency [8]: inactive | Potency [18]: inactive | Potency [9]: inactive | Potency [10]: inactive | max response [11]: 12.1% (inactive) | Potency [12]: inactive | Potency [13]: inactive | Potency [14]: inactive | Potency [15]: inactive | Potency [16]: inactive | Potency [17]: inactive

O=C(c1ccccc1)c1ccc(O)cc1O
Potency [1]: inactive | outcome [2]: inactive | Potency [3]: inactive | Potency [4]: inactive | Potency [5]: inactive | Potency [6]: inactive | Potency [7]: inactive | Potency [8]: inactive | Potency [9]: inactive | Potency [10]: inactive | max response [11]: -11.1% (inactive) and -19.8% (inactive) | Potency [12]: inactive | Potency [14]: inactive | Potency [15]: inactive and 38.9 µM (active) | Potency [16]: inactive and 43.6 µM (active)

CCCCCCCCCC(=O)OC
Potency [1]: inactive | outcome [2]: inactive | Potency [3]: inactive | Potency [4]: inactive | Potency [5]: inactive | Potency [6]: inactive | Potency [7]: inactive | Potency [8]: inactive | Potency [9]: inactive | Potency [10]: inactive | max response [11]: 7.54% (inactive) and -2.85% (inactive) | Potency [12]: inactive | Potency [14]: inactive | Potency [15]: inactive | Potency [16]: inactive
